Test results published in ChEMBL document CHEMBL3988442, “University of Dundee, Small-Polar-MMV Screening Library” (2021).
Out of some 85,000 compounds screened, about 440 (0.52%) showed an effect of 50% or more. The list comes from a sample in which strong results are over-represented; it also holds similar structures and randomly drawn compounds.

Experiment: In vitro enzyme assay to detect hydrolysis of chlorophenol red-beta-D-[…] directly proportional to the number of Toxoplasma stably expressing beta-galactosidase
Assay type: functional, organism-based, Toxoplasma gondii
Set-up: scale not given: in the data most compounds retested in dose-response had high values

SMILES	Percent Effect (50 µM)	Percent Effect (10 µM)
CC(=O)NCCCS(=O)(=O)c1ccc(C)cn1	-5.9%	–
CCS(=O)(=O)N1CCN(C(=O)c2cnc3[nH]nc(C)c3c2)CC1	–	-8.634%
CN1CCN(Cc2c(-c3ccco3)[nH]c3ncccc23)CC1	–	84.72%
CC(=O)c1c(C)nn(CC(=O)Nc2ccc(Br)cc2)c1C	–	96.91%
CCc1ccc(-c2cc(C(F)(F)F)nc(N3CCC(N)CC3)n2)cc1	–	99.66%
O=C(NCCSCc1ccco1)c1cccnc1O	-3.309%	–
CCC(=O)NC(C)(C#N)C(C)C (stereo not drawn)	2.056%	–
Cc1ccc([C@]2(O)CC[C@H]3CN(Cc4cccc(Cl)c4Cl)C[C@H]32)nc1.O=C(O)CC(O)(CC(=O)O)C(=O)O	–	51.44%
COc1ccc(CC(=O)NCC2CCCNC2)cc1F (stereo not drawn)	55.41%	–
Cc1nc(NCc2cccnc2)c2c(n1)c(C)nn2C	–	-7.547%
c1cnc(-c2nn3c(CN4CCCCC4)nnc3s2)cn1	–	70.51%
O=C(Nc1ccncc1)N1CCN(CC2CC2)CC1	11.51%	–
N#CCCN(CCC#N)Cc1ccc(Br)c2cccnc12	–	11.15%
CCC(=O)NC1CCCN(Cc2noc(C)n2)C1 (stereo not drawn)	11.52%	–
CC(C)COCCC(=O)Nc1c(-c2ccc(F)cc2)ncn1C	–	2.891%
COc1ccc(F)c(CN(CCCn2ccnc2)Cc2ccc(C)s2)c1.O=C(O)CC(O)(CC(=O)O)C(=O)O	–	53.53%
O=C1c2ccc(F)cc2C(=O)N1Cc1ccno1	5.807%	–
N#Cc1ccc(C2NC(=O)c3cccnc3N2)cc1 (stereo not drawn)	98.73%	–
CC(C)(C)OC(=O)N(CCNS(=O)(=O)N1CCOCC1)C1CC1	–	-6.418%
CN(C)c1cc(CNC(=O)c2cnccn2)ccn1	–	21.24%
NC(=O)NC(=O)CSc1ncccn1	-2.425%	–
Fc1ccc(CN2CCCC2Cn2cncn2)c2ncccc12 (stereo not drawn)	–	-4.806%
CCC(CO)Nc1ncc(C(F)(F)F)cc1Cl (stereo not drawn)	-11.03%	–
CCCS(=O)(=O)N1CCC(CC(=O)NC)CC1	-1.732%	–
CCc1nnc(Nc2cc(C)nc(C3CCN(c4cnccn4)C3)n2)s1 (stereo not drawn)	–	9.302%

SMILES	Percent Effect (50 µM)	Percent Effect (10 µM)
O=C(CCn1cccn1)Nc1cncc(Br)c1O	-6.766%	–
CC(Sc1n[nH]c(-c2ccccn2)n1)C(=O)N(C)C (stereo not drawn)	2.084%	–
CCc1nc(C(=O)N2CCOCC2CC(=O)c2ccccc2)c[nH]1 (stereo not drawn)	–	0.2818%
CC(C)NC(=O)c1ccc(N2CCCCC2=O)cc1	19.08%	–
CCS(=O)(=O)CCNC1CCN(c2nc3ccc(Cl)cc3s2)CC1	–	6.923%
Cc1cccc(OCCCN2CCC(N(C)Cc3noc(C)n3)C2)c1 (stereo not drawn)	–	19.53%
Nc1nccc(N2CCC(c3cc(Cc4ccccc4)n[nH]3)CC2)n1	–	46.75%
CC1(C)CNCCC(=O)C1	-1.716%	–
CC(CNC(=O)Nc1cn[nH]c1)N(C)C (stereo not drawn)	-3.915%	–
CCC1=NC(SCC(=O)c2ccc(Cl)cc2)c2cc(CC)sc2N1 (stereo not drawn)	–	23.77%
c1cncc(CCNCc2cccc3c2OCCO3)c1	-5.823%	–
Cc1ccc(CNC(=O)C2CCCCC(=O)N2)o1 (stereo not drawn)	50.04%	–
CSc1ccc(CN2C[C@@H]3CC[C@@](O)(c4ccc(C)cn4)[C@@H]3C2)cc1	–	14.14%
COc1ccc2oc(CNC(C)(CO)CO)cc2c1	4.082%	–
Cc1cccc(C2CCCN2)n1 (stereo not drawn)	-3.572%	–
NC(=O)c1cncc(-c2ccc(F)cc2Cl)c1	3.051%	–
Cc1cn2c(n1)C(CNCc1cccc3c1OCO3)CCC2 (stereo not drawn)	–	1.818%
COc1cc2cc(C(=O)NCC(=O)O)n(C)c2c(OC)c1OC	–	74.68%
NCc1cc(Br)c2c(c1)OCO2	33.59%	–
NCCS(=O)(=O)NCc1ccccc1	-6.39%	–
CCCNS(=O)(=O)c1cc2c3c(c1)c(C)cc(=O)n3CCC2	–	-12.19%
CC1CCN(C(=O)CN2CC(c3nc(C4CC4)no3)C2)CC1.O=C(O)C(=O)O	–	-17.41%
O=C(NCc1ccc2c(c1)OCO2)n1ccnc1	96.82%	–
Cl.c1csc(-c2noc(C3CNC3)n2)c1	–	42.66%
CN(C)CCNCCC(Cc1ccccc1)C1CCOC(C)(C)C1.O=C(O)C(=O)O (stereo not drawn)	–	9.919%

SMILES	Percent Effect (50 µM)	Percent Effect (10 µM)
NC(=O)C1CCN(CCOc2ccccc2F)CC1	-5.356%	–
O=C(Nc1nc2c(s1)CN(C(=O)NCc1cccs1)CC2)C1CC1	–	2.193%
Cc1ccc(C(=O)NCCCNCCCN(C)C)cn1	99.75%	–
NCC(=O)N1CCCC(CCc2ccc(F)cc2)C1 (stereo not drawn)	31.97%	–
Nc1c[nH]nc1C(=O)NCc1cccc(Cl)c1	95.75%	–
CC1Cc2ccccc2N1C(=O)c1ccccn1 (stereo not drawn)	2.942%	–
CC(C)OCCOCC(O)CN(C)Cc1cccnc1 (stereo not drawn)	-1.887%	–
CCc1nc(NCCCn2cccn2)c2c(n1)c(C)nn2C	–	7.651%
CC(=O)c1ccc(OCC(O)CNC2CCCC2)cc1 (stereo not drawn)	6.61%	–
NS(=O)(=O)CC1CCN(C(=O)Nc2ccccc2)CC1	13.92%	–
O=C(c1cnc(-c2cccnc2)nc1)N1CCSCC1	–	1.887%
Cc1cc(C(=O)N2CCN(c3nc4c(C)cccc4s3)CC2)no1	–	11.62%
O=C(CC1CCCC1)NCCc1noc(CO)n1	66.39%	–
CC(C)[C@H](N)C(=O)N1CCC(C2CCOCC2)CC1	8.319%	–
CC(=O)c1ccc2c(c1)CCC(=O)N2C	4.842%	–
Cc1c(Cl)c(C(=O)N2CCCCC2)nn1C	24.41%	–
O=C(c1ccc2c(c1)OCCCO2)N1CCCC(n2ccnc2)C1 (stereo not drawn)	–	-11.97%
Nc1n[nH]c(SCc2ccc3c(c2)OCCO3)n1	48.58%	–
OC[C@H]1CCCN1c1nccc(-c2cncnc2C2CCCCC2)n1	–	29.63%
CC(C)CNc1cc(-c2c[nH]nc2C2CCN(C(=O)C3CC3)C2)ccn1 (stereo not drawn)	–	86.59%
CCNC(=O)NCc1ncoc1C	-6.658%	–
CC1Cc2cc(CO)ccc2O1 (stereo not drawn)	-10.07%	–
O=C(COc1ccc(F)cc1)Nc1ccon1	-3.156%	–
CCOCCSc1nnnn1CC1CCCO1 (stereo not drawn)	4.057%	–
COc1ccc(CNC(=O)CN)cc1	-16.08%	–

SMILES	Percent Effect (50 µM)	Percent Effect (10 µM)
CCN(CC)c1nc2nc[nH]c(=O)c2s1	-4.057%	–
NCCCn1nc2ccccn2c1=O	7.053%	–
O=C1NC(c2cc[nH]n2)Nc2ncccc21 (stereo not drawn)	-9.997%	–
Cn1ccnc1SCC(=O)Nc1cccnc1	-23.51%	–
NCCOCC1CCCO1 (stereo not drawn)	-7.088%	–
CCCNCc1ccc(OCc2ccc3c(c2)OCCO3)cc1.Cl	–	26.87%
CC(C(=O)Nc1nccs1)N1CCc2nn(C)c(=O)cc2C1 (stereo not drawn)	–	7.43%
c1cnc(-c2nn3c(CN4CCOCC4)nnc3s2)cn1	–	68.89%
CCC(C)C(=O)Nc1nccs1 (stereo not drawn)	-54.41%	–
O=C1c2ccc(F)cc2C(=O)N1Cc1nnsc1Cl	52.75%	–
COc1ccc(C(=O)NCCCOC(C)c2ccccc2)c(OC)c1 (stereo not drawn)	–	61.13%
Cc1nc(C2(O)CCCNCC2)sc1CCOc1ccc(Cl)cc1.Cl (stereo not drawn)	–	66.18%
C[C@@H]1CNC[C@H]1C(N)=O	-3.858%	–
CCCn1ccnc1CNC(=O)c1ccc(F)c(O)c1	10.15%	–
CCn1cc(C(=O)NCCCC(N)=O)c2ccccc21	-17.15%	–
COc1ccc(CN(C)C(=O)CCNC(C)=O)cc1F	-5.409%	–
CN(C)S(=O)(=O)N1CC(=O)NCC1(C)C	14.19%	–
CCOCC(O)CN(C)Cc1cccc(C(N)=O)c1 (stereo not drawn)	-13.39%	–
CN(C)c1ncccc1N	1.469%	–
O=C(Cn1cc(Cl)cn1)N1CCCC(c2ccn[nH]2)C1 (stereo not drawn)	–	-16.77%
O=C1CCCN1CCCNS(=O)(=O)c1ccc(Br)s1	-1.058%	–
NC(=O)CN1CCCN(C(=O)c2sccc2Br)CC1	2.336%	–
O=C(c1cc(C2CC2)n[nH]1)N1CCC2(CCCO2)CC1	64.63%	–
